Experimental data as given in PubChem BioAssay (NCI).
Compounds without any hit were thinned out: in the full panel of roughly 79,000, 15% have a hit. Rule as the data show it: active = growth inhibition above about 70%; inactive = the rest.

Legend:
[1] = NCI Yeast Anticancer Drug Screen. Data for the rad50 strain (AID 155);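 also: 0% = growth of vehicle-only cultures of the same strain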; conditions: S. cerevisiae rad50 strain growth inhibition; at 50.0 µM; stronger effect = higher value
Procedure, shortened: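 A DNA repair-deficient yeast mutant serves as the test organism; compound-induced growth inhibition is calculated against vehicle-treated cells.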

[2] = NCI Yeast Anticancer Drug Screen. Data for the mec2-1 strain (AID 157); conditions: S. cerevisiae mec2-1 strain, at 50.0 µM, stronger effect = higher value
Procedure, shortened: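 Growth inhibition is read against vehicle-treated controls after compound exposure of the mec2-1 yeast strain, which is defective in DNA damage repair or cell cycle control.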

[3] = NCI Yeast Anticancer Drug Screen. Data for the sgs1 mgt1 strain (AID 161);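 also: 0% = growth of cultures given vehicle only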; conditions: S. cerevisiae sgs1 mgt1 strain, at 50.0 µM, stronger effect = higher value
Procedure, shortened: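 This yeast growth screen uses a strain with defined DNA-repair lesions; compound-treated growth is compared with vehicle-treated growth.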

[4] = NCI Yeast Anticancer Drug Screen. Data for the cln2 rad14 strain (AID 165);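 also: 0% = growth equal to vehicle treated cultures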; conditions: S. cerevisiae cln2 rad14 strain, at 50.0 µM, stronger effect = higher value
Procedure, shortened: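 Growth inhibition, relative to vehicle-treated controls, is the read-out. The test organism is a yeast strain with defined genetic alterations, cln2 rad14.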

[5] = NCI Yeast Anticancer Drug Screen. Data for the bub3 strain (AID 167); conditions: S. cerevisiae bub3 mutant strain, at 50.0 µM, stronger effect = higher value
Procedure, shortened: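 Inhibition values come from growth of compound-treated mutant yeast normalised to vehicle-treated controls.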

[6] = NCI Yeast Anticancer Drug Screen. Data for the mlh1 rad18 strain (AID 175); conditions: S. cerevisiae mlh1 rad18 strain growth inhibition; at 50.0 µM; stronger effect = higher value
Procedure, shortened: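 Cells of a genetically altered yeast strain, deficient in DNA damage repair, were treated with compound. Their growth was then compared with that of vehicle-treated cultures to give inhibition.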

Measured: growth inhibition

Cn1c2ccccc2c2oc(CO)cc(=O)c21
inactive: [1] 13.2% | [2] 0.4% | [3] 5.8% | [4] 23.9% | [5] 10.4% | [6] 19.3%

O=c1cc(-c2cccnc2)oc2ccc(Cl)cc12
inactive: [1] 59.8% | [2] -2.8% | [3] 7.7% | [4] -33.9% | [5] 11.2% | [6] 5.85%

COc1ccc2ncc(COC(C)=O)c(COC(C)=O)c2c1
inactive: [1] -10.9% | [2] -9.45% | [3] -7.8% | [4] 14.7% | [5] -12.4% | [6] -8.4%

O=C(c1ccccc1)c1cc(Br)c2cccc3c2c1CC3
inactive: [1] 11.6% | [2] -7.6% | [3] -1.5% | [4] 14.3% | [5] 20.4% | [6] -3%

CC12CCCC=C1N(C=O)c1ccccc12 (stereo not given)
inactive: [1] -6.1% | [2] 26.3% | [3] 14.7% | [4] 11.6% | [5] -28.1% | [6] 16.8%

C(/C=C\c1ccccc1)=Nc1ccccc1
inactive: [1] 8% | [2] -11.8% | [3] -4.55% | [4] 9.35% | [5] 0.2% | [6] 17.1%

CC1(C#N)CC/C(=C\c2ccc3c(c2)OCO3)C(=O)C1 (stereo not given)
inactive: [1] 0.3% | [2] 16.9% | [3] 4.75% | [4] -1.1% | [5] -6.7% | [6] -4.6%

CCOC(=O)c1nc(SC)sc1NC(=O)c1ccccc1[N+](=O)[O-]
inactive: [1] 21.2% | [2] -4.6% | [3] -8.75% | [4] 11.6% | [5] 3% | [6] -2.65%

CON(C)C(C#N)=C(C#N)C#N
inactive: [1] 9.75% | [2] 1.85% | [3] 21.1% | [4] 7.05% | [5] 8.1% | [6] 25.2%

CCN(CC)c1nc(Cl)nc(C(N)=O)c1N
inactive: [1] 4.85% | [2] -8.25% | [3] -10.4% | [4] -16.1% | [5] -1.2% | [6] -10.4%

CN1C(=O)CCC1(O)C1C=CC=CC1 (stereo not given)
inactive: [1] 16.8% | [2] 7.55% | [3] 1.75% | [4] 16.9% | [5] -4.9% | [6] -2.85%

O=C(/C=C(/Nc1ccccc1)c1ccccc1)c1ccccc1
inactive: [1] 7.3% | [2] 11.4% | [3] 8.9% | [4] 35.5% | [5] 15.9% | [6] 34.2%

CCOC(=O)C1=C(C(C)=O)C(c2ccc(OC)c(OC)c2)C(C(C)=O)=C(C(=O)OCC)N1
inactive: [1] 35.5% | [2] 12.9% | [3] 8.9% | [4] 35% | [5] -4.95% | [6] 8.55%

CC1SC2=NC3=C(c4ccccc4C3=O)C(c3ccccc3Cl)N2C1=O (stereo not given)
inactive: [1] 15.8% | [2] 8.75% | [3] 8.55% | [4] 4.95% | [5] 17.9% | [6] 23.3%

Nc1nnc2nc(CC(=O)c3ccccn3)/c(=C/C(=O)c3ccccn3)n12
inactive: [1] -7.3% | [2] -13.7% | [3] -2.8% | [4] -43.3% | [5] -26.9% | [6] -23.1%

CC(=O)Nc1ccc(S(=O)(=O)NNc2nc(N3CCCC3)nc(N3CCCC3)n2)cc1
inactive: [1] 1.7% | [2] -8.1% | [3] -14.4% | [4] 1.8% | [5] -1.25% | [6] 2.15%

O=C1C(c2ccccc2)=C(c2ccccc2)C(c2ccc(Sc3ccc(C4=C(c5ccccc5)C(=O)C(c5ccccc5)=C4c4ccccc4)cc3)cc2)=C1c1ccccc1
inactive: [1] 12.9% | [2] 22.6% | [3] 30.6% | [4] 15.7% | [5] -1.2% | [6] 24.2%

CC(C)OC(=O)C(=O)Nc1cccc(Cl)c1
inactive: [1] -3.45% | [2] -14.1% | [3] -29.5% | [4] -65.8% | [5] -15.3% | [6] -2.5%

CN1C(c2ccccc2)NC(=O)C12CCN(CCCC(=O)c1ccccc1)CC2 (stereo not given)
inactive: [1] 63.5% | [2] 39.7% | [3] 53.2% | [4] 19.5% | [5] 17.9% | [6] 45.2%

COC(=O)c1ccc(CSc2ccccc2NC(=S)Nc2cccc(C(F)(F)F)c2)o1
inactive: [1] -3.65% | [2] -20.2% | [3] -1.15% | [4] 4.65% | [5] -18.4% | [6] -7.6%
